# Target: AgAbp1
# Experiment: SPOT peptide array binding signal intensity (averaged, normalized) (arbitrary units (background-subtracted, floor 0; scale differs between SH3 domains)); higher = stronger binding of the SH3 domain to the peptide
# Description: (§1)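 GST-tagged SH3 domains from S. cerevisiae (Sc), A. gossypii (Ag), C. albicans (Ca) and S. pombe (Sp) were incubated at 10 ug/ml overnight at 4 C on cellulose SPOT membranes carrying 292 synthetic 15-mer peptides mined from the S. cerevisiae proteome (cysteines replaced by serines). Binding was detected with anti-GST antibody, HRP secondary and chemiluminescence, quantified with Genespotter, and reported as normalized spot intensities averaged over biological replicates.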
row,Binder,SPOT peptide array binding signal intensity
1,VRTRRRPPPPPIPST,28.5

# Target: AgBbc1
# Experiment: as above
# Description: as §1
row,Binder,SPOT peptide array binding signal intensity
1,VRTRRRPPPPPIPST,892

# Target: AgBem1-D1
# Experiment: as above
# Description: as §1
row,Binder,SPOT peptide array binding signal intensity
1,VRTRRRPPPPPIPST,472

# Target: AgBzz1-D1
# Experiment: as above
# Description: as §1
row,Binder,SPOT peptide array binding signal intensity
1,VRTRRRPPPPPIPST,3600

# Target: AgBzz1-D2
# Experiment: as above
# Description: as §1
row,Binder,SPOT peptide array binding signal intensity
1,VRTRRRPPPPPIPST,940

# Target: AgCyk3
# Experiment: as above
# Description: as §1
row,Binder,SPOT peptide array binding signal intensity
1,VRTRRRPPPPPIPST,2

# Target: AgFus1
# Experiment: as above
# Description: as §1
row,Binder,SPOT peptide array binding signal intensity
1,VRTRRRPPPPPIPST,30

# Target: AgHof1
# Experiment: as above
# Description: as §1
row,Binder,SPOT peptide array binding signal intensity
1,VRTRRRPPPPPIPST,258

# Target: AgHse1
# Experiment: as above
# Description: as §1
row,Binder,SPOT peptide array binding signal intensity
1,VRTRRRPPPPPIPST,29

# Target: AgLsb1
# Experiment: as above
# Description: as §1
row,Binder,SPOT peptide array binding signal intensity
1,VRTRRRPPPPPIPST,91.8

# Target: AgLsb4
# Experiment: as above
# Description: as §1
row,Binder,SPOT peptide array binding signal intensity
1,VRTRRRPPPPPIPST,44.5

# Target: AgMyo5
# Experiment: as above
# Description: as §1
row,Binder,SPOT peptide array binding signal intensity
1,VRTRRRPPPPPIPST,274

# Target: AgNbp2
# Experiment: as above
# Description: as §1
row,Binder,SPOT peptide array binding signal intensity
1,VRTRRRPPPPPIPST,840

# Target: AgRvs167
# Experiment: as above
# Description: as §1
row,Binder,SPOT peptide array binding signal intensity
1,VRTRRRPPPPPIPST,5.5

# Target: AgSho1
# Experiment: as above
# Description: as §1
row,Binder,SPOT peptide array binding signal intensity
1,VRTRRRPPPPPIPST,≤ 0

# Target: AgSla1-D1-D2
# Experiment: as above
# Description: as §1
row,Binder,SPOT peptide array binding signal intensity
1,VRTRRRPPPPPIPST,20

# Target: AgSla1-D3
# Experiment: as above
# Description: as §1
row,Binder,SPOT peptide array binding signal intensity
1,VRTRRRPPPPPIPST,346

# Target: CaAbp1-D1
# Experiment: as above
# Description: as §1
row,Binder,SPOT peptide array binding signal intensity
1,VRTRRRPPPPPIPST,61

# Target: CaAbp1-D2
# Experiment: as above
# Description: as §1
row,Binder,SPOT peptide array binding signal intensity
1,VRTRRRPPPPPIPST,55

# Target: CaBbc1
# Experiment: as above
# Description: as §1
row,Binder,SPOT peptide array binding signal intensity
1,VRTRRRPPPPPIPST,1060

# Target: CaBem1-D1
# Experiment: as above
# Description: as §1
row,Binder,SPOT peptide array binding signal intensity
1,VRTRRRPPPPPIPST,165

# Target: CaBzz1-D1
# Experiment: as above
# Description: as §1
row,Binder,SPOT peptide array binding signal intensity
1,VRTRRRPPPPPIPST,6060

# Target: CaBzz1-D2
# Experiment: as above
# Description: as §1
row,Binder,SPOT peptide array binding signal intensity
1,VRTRRRPPPPPIPST,3990

# Target: CaCyk3
# Experiment: as above
# Description: as §1
row,Binder,SPOT peptide array binding signal intensity
1,VRTRRRPPPPPIPST,108

# Target: CaFus1
# Experiment: as above
# Description: as §1
row,Binder,SPOT peptide array binding signal intensity
1,VRTRRRPPPPPIPST,7.5

# Target: CaHof1
# Experiment: as above
# Description: as §1
row,Binder,SPOT peptide array binding signal intensity
1,VRTRRRPPPPPIPST,≤ 0

# Target: CaHse1
# Experiment: as above
# Description: as §1
row,Binder,SPOT peptide array binding signal intensity
1,VRTRRRPPPPPIPST,13.8

# Target: CaLsb1
# Experiment: as above
# Description: as §1
row,Binder,SPOT peptide array binding signal intensity
1,VRTRRRPPPPPIPST,≤ 0

# Target: CaLsb4
# Experiment: as above
# Description: as §1
row,Binder,SPOT peptide array binding signal intensity
1,VRTRRRPPPPPIPST,176

# Target: CaMyo5
# Experiment: as above
# Description: as §1
row,Binder,SPOT peptide array binding signal intensity
1,VRTRRRPPPPPIPST,13

# Target: CaNbp2
# Experiment: as above
# Description: as §1
row,Binder,SPOT peptide array binding signal intensity
1,VRTRRRPPPPPIPST,610

# Target: CaRvs167
# Experiment: as above
# Description: as §1
row,Binder,SPOT peptide array binding signal intensity
1,VRTRRRPPPPPIPST,48.5

# Target: CaRvs167-3
# Experiment: as above
# Description: as §1
row,Binder,SPOT peptide array binding signal intensity
1,VRTRRRPPPPPIPST,2

# Target: CaSho1
# Experiment: as above
# Description: as §1
row,Binder,SPOT peptide array binding signal intensity
1,VRTRRRPPPPPIPST,25.5

# Target: CaSla1-D1-D2
# Experiment: as above
# Description: as §1
row,Binder,SPOT peptide array binding signal intensity
1,VRTRRRPPPPPIPST,2380

# Target: CaSla1-D3
# Experiment: as above
# Description: as §1
row,Binder,SPOT peptide array binding signal intensity
1,VRTRRRPPPPPIPST,296

# Target: ScAbp1
# Experiment: as above
# Description: as §1
row,Binder,SPOT peptide array binding signal intensity
1,VRTRRRPPPPPIPST,19

# Target: ScBbc1
# Experiment: as above
# Description: as §1
row,Binder,SPOT peptide array binding signal intensity
1,VRTRRRPPPPPIPST,358

# Target: ScBem1-D1
# Experiment: as above
# Description: as §1
row,Binder,SPOT peptide array binding signal intensity
1,VRTRRRPPPPPIPST,46

# Target: ScBzz1-D1
# Experiment: as above
# Description: as §1
row,Binder,SPOT peptide array binding signal intensity
1,VRTRRRPPPPPIPST,1430

# Target: ScBzz1-D2
# Experiment: as above
# Description: as §1
row,Binder,SPOT peptide array binding signal intensity
1,VRTRRRPPPPPIPST,210

# Target: ScCyk3
# Experiment: as above
# Description: as §1
row,Binder,SPOT peptide array binding signal intensity
1,VRTRRRPPPPPIPST,20.5

# Target: ScFus1
# Experiment: as above
# Description: as §1
row,Binder,SPOT peptide array binding signal intensity
1,VRTRRRPPPPPIPST,10

# Target: ScHof1
# Experiment: as above
# Description: as §1
row,Binder,SPOT peptide array binding signal intensity
1,VRTRRRPPPPPIPST,0.75

# Target: ScHse1
# Experiment: as above
# Description: as §1
row,Binder,SPOT peptide array binding signal intensity
1,VRTRRRPPPPPIPST,186

# Target: ScLsb1
# Experiment: as above
# Description: as §1
row,Binder,SPOT peptide array binding signal intensity
1,VRTRRRPPPPPIPST,96.8

# Target: ScLsb2
# Experiment: as above
# Description: as §1
row,Binder,SPOT peptide array binding signal intensity
1,VRTRRRPPPPPIPST,144

# Target: ScLsb3
# Experiment: as above
# Description: as §1
row,Binder,SPOT peptide array binding signal intensity
1,VRTRRRPPPPPIPST,584

# Target: ScLsb4
# Experiment: as above
# Description: as §1
row,Binder,SPOT peptide array binding signal intensity
1,VRTRRRPPPPPIPST,23.5

# Target: ScMyo3
# Experiment: as above
# Description: as §1
row,Binder,SPOT peptide array binding signal intensity
1,VRTRRRPPPPPIPST,851

# Target: ScMyo5
# Experiment: as above
# Description: as §1
row,Binder,SPOT peptide array binding signal intensity
1,VRTRRRPPPPPIPST,892

# Target: ScNbp2
# Experiment: as above
# Description: as §1
row,Binder,SPOT peptide array binding signal intensity
1,VRTRRRPPPPPIPST,1260

# Target: ScPex13
# Experiment: as above
# Description: as §1
row,Binder,SPOT peptide array binding signal intensity
1,VRTRRRPPPPPIPST,269

# Target: ScRvs167
# Experiment: as above
# Description: as §1
row,Binder,SPOT peptide array binding signal intensity
1,VRTRRRPPPPPIPST,624

# Target: ScSho1
# Experiment: as above
# Description: as §1
row,Binder,SPOT peptide array binding signal intensity
1,VRTRRRPPPPPIPST,141

# Target: ScSla1-D1-D2
# Experiment: as above
# Description: as §1
row,Binder,SPOT peptide array binding signal intensity
1,VRTRRRPPPPPIPST,3390

# Target: ScSla1-D3
# Experiment: as above
# Description: as §1
row,Binder,SPOT peptide array binding signal intensity
1,VRTRRRPPPPPIPST,488

# Target: SpAbp1-D1
# Experiment: as above
# Description: as §1
row,Binder,SPOT peptide array binding signal intensity
1,VRTRRRPPPPPIPST,13.5

# Target: SpBbc1
# Experiment: as above
# Description: as §1
row,Binder,SPOT peptide array binding signal intensity
1,VRTRRRPPPPPIPST,77.2

# Target: SpBzz1-D1
# Experiment: as above
# Description: as §1
row,Binder,SPOT peptide array binding signal intensity
1,VRTRRRPPPPPIPST,2830

# Target: SpBzz1-D2
# Experiment: as above
# Description: as §1
row,Binder,SPOT peptide array binding signal intensity
1,VRTRRRPPPPPIPST,430

# Target: SpCyk3
# Experiment: as above
# Description: as §1
row,Binder,SPOT peptide array binding signal intensity
1,VRTRRRPPPPPIPST,2

# Target: SpHof1
# Experiment: as above
# Description: as §1
row,Binder,SPOT peptide array binding signal intensity
1,VRTRRRPPPPPIPST,248

# Target: SpHof1-2
# Experiment: as above
# Description: as §1
row,Binder,SPOT peptide array binding signal intensity
1,VRTRRRPPPPPIPST,73

# Target: SpHof1-3
# Experiment: as above
# Description: as §1
row,Binder,SPOT peptide array binding signal intensity
1,VRTRRRPPPPPIPST,88.2

# Target: SpHse1
# Experiment: as above
# Description: as §1
row,Binder,SPOT peptide array binding signal intensity
1,VRTRRRPPPPPIPST,42.8

# Target: SpLsb1
# Experiment: as above
# Description: as §1
row,Binder,SPOT peptide array binding signal intensity
1,VRTRRRPPPPPIPST,63.5

# Target: SpLsb4
# Experiment: as above
# Description: as §1
row,Binder,SPOT peptide array binding signal intensity
1,VRTRRRPPPPPIPST,1370

# Target: SpMyo1
# Experiment: as above
# Description: as §1
row,Binder,SPOT peptide array binding signal intensity
1,VRTRRRPPPPPIPST,1460

# Target: SpNbp2
# Experiment: as above
# Description: as §1
row,Binder,SPOT peptide array binding signal intensity
1,VRTRRRPPPPPIPST,≤ 0

# Target: SpPex13
# Experiment: as above
# Description: as §1
row,Binder,SPOT peptide array binding signal intensity
1,VRTRRRPPPPPIPST,30

# Target: SpRvs167
# Experiment: as above
# Description: as §1
row,Binder,SPOT peptide array binding signal intensity
1,VRTRRRPPPPPIPST,265

# Target: SpSla1-D1-D2
# Experiment: as above
# Description: as §1
row,Binder,SPOT peptide array binding signal intensity
1,VRTRRRPPPPPIPST,520

# Target: SpSla1-D3
# Experiment: as above
# Description: as §1
row,Binder,SPOT peptide array binding signal intensity
1,VRTRRRPPPPPIPST,1
